Experimental data: PubChem BioAssay (EPA / NIEHS)
Inconclusive results are not listed. Calls of active or inactive are those of the source. The calls were made as follows: active = hit-call score of the fitted dose curve at least 0.9, where 1 is the maximum; inconclusive = response in the unintended direction; inactive = score below 0.9.

The molecules below were run against human Serotonin, 5-Hydroxytryptamine Receptor 5A (5HT5A), HTR5A (gene 3361) (UniProt P47898) (assay: NVS_GPCR_h5HT5A: NovaScreen (NVS) G Protein-Coupled Receptor Assay for human Serotonin, 5-Hydroxytryptamine Receptor 5A (5HT5A) (AID 2283251)).
Chain of human Serotonin, 5-Hydroxytryptamine Receptor 5A (5HT5A), HTR5A (gene 3361) (P47898 whole entry, looked up): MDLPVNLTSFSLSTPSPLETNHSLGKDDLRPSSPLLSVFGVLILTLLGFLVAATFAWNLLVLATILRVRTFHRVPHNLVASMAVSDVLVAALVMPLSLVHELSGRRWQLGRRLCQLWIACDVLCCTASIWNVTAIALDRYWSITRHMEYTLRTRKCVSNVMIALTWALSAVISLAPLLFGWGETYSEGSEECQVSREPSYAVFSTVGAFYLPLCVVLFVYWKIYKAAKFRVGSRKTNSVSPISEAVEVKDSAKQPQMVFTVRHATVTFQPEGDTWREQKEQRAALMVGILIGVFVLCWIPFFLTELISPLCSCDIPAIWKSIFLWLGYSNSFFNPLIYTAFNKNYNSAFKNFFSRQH
Experimental: NVS_GPCR_h5HT5A is a biochemical, single-readout assay that uses extracted gene-proteins from HEK293 in a cell-free assay. Measurements were taken 1 hour after chemical dosing in a 96-well plate.NVS_GPCR_h5HT5A is one of one assay component(s) measured or calculated from the NVS_GPCR_h5HT5A assay. It is designed to make measurements of radioligand binding, a form of binding reporter, as detected with scintillation counting signals by Filter-based radiodetection technology.Data from the assay component NVS_GPCR_h5HT5A was analyzed into 1 assay endpoint. This assay endpoint, NVS_GPCR_h5HT5A, was analyzed in the positive analysis fitting direction relative to DMSO as the negative control and baseline of activity. Using a type of binding reporter, loss-of-signal activity can be used to understand changes in the binding as they relate to the gene HTR5A. Furthermore, this assay endpoint can be referred to as a primary readout, because the performed assay has only produced 1 assay endpoint. To generalize the intended target to other relatable targets, this assay endpoint is annotated to the gpcr intended target family, where the subfamily is rhodopsin-like receptor.
Binding assays used specific radioligands (tritiated, iodinated) with non-radioactive competitive displacement ligands in agonist or antagonist protocols (as indicated) and various reference compounds and inhibitors to titrate specific binding to receptors and transporters. Most enzyme assays (CYPs, kinases, phosphatases, proteases, HDACs) used recombinant protein and specific substrates (fluorescence mostly, some colorimetric and radioactive) and inhibitors, followed by a biochemical separation of substrate and product. All assays for the biochemical HTS were initially run in duplicate at a single concentration (10 uM for CYP450 assays and 25 uM for all others). […] Each assay was run with positive and negative controls, and concurrent controls on every plate. The follow-up (secondary) screen tested active chemical-pairs in concentration series, as well as a few additional assays not tested in the primary screen, some selected negative inactives, and several cases re-run in the concentration series for confirmatory purposes.
In the case of CCCCC(O)(Cn1cncn1)c1ccc(Cl)cc1Cl (stereo not given), the outcome was “inactive”. For OC(c1ccc(Cl)cc1)(c1ccc(Cl)cc1)C(Cl)(Cl)Cl, the outcome was “inactive”. CCOC(=O)C(C)OC(=O)c1cc(Oc2ccc(C(F)(F)F)cc2Cl)ccc1[N+](=O)[O-] (stereo not given) was tested, and the AC50 was 6.67 µM (active). CO/N=C(/C1=NOCCO1)c1ccccc1Oc1ncnc(Oc2ccccc2Cl)c1F was tested, and the outcome was “inactive”. CN/C(=N\[N+](=O)[O-])NCc1cnc(Cl)s1 was tested, and the outcome was “inactive”. For CC1(C)C(C(=O)OC(C#N)c2cccc(Oc3ccccc3)c2)C1(C)C (stereo not given), the AC50 was 25 µM (active). CC(C)N1C(=O)N(c2ccccc2)CSC1=NC(C)(C)C was tested, and the outcome was “inactive”. O=C1C2CC=CCC2C(=O)N1SC(Cl)(Cl)Cl (stereo not given) was tested, and the outcome was “inactive”. For CC1(C)C(C=C(Cl)Cl)C1C(=O)OC(C#N)c1cccc(Oc2ccccc2)c1 (stereo not given), the outcome was “inactive”. In the case of CC(C)=CC1C(C(=O)OCc2coc(Cc3ccccc3)c2)C1(C)C (stereo not given), the AC50 was 25 µM (active).
